SENP8 block-1 = SENP8 protease inhibition; Q96LD8; purified SENP8, Z-RLRGG-aminoluciferin cleavage, luminescence; inhibition, % at 10 µM; hit rate 1.2% among 330,000; AID 2540; in the data active means inhibition above about 50%
Target sequence (Q96LD8 whole entry, looked up): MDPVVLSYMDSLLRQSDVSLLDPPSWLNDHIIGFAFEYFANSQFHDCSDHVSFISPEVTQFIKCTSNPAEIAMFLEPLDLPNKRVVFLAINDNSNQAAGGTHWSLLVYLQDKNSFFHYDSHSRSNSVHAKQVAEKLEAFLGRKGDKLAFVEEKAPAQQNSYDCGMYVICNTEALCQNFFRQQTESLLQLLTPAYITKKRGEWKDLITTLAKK
SENP7 block = blocks the human protease SENP7; Q9BQF6; recombinant SENP7, Z-RLRGG-aminoluciferin luminescence, 40 min; inhibition, % at 5 µM; hit rate 1.5% among 330,000; AID 434973;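 active means inhibition above about 50% at the single test dose, limit read from the data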;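 further: plate controls were DMSO with enzyme for no effect and no enzyme buffer wells for full effect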
Target sequence (Q9BQF6 706-1050 limits assumed): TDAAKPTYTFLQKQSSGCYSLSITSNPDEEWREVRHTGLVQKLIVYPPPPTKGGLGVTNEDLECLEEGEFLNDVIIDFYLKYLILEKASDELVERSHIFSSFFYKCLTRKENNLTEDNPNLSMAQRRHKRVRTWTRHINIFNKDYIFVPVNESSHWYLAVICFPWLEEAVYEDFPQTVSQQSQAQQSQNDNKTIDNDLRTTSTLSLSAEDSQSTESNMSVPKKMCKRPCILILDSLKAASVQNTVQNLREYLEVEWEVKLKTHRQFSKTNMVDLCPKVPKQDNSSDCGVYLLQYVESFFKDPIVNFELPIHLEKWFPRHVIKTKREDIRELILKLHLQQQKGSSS
SENP8 block-2 = blocks human SENP8 cleavage of Nedd8 substrate; Q96LD8; recombinant SENP8, Nedd8 substrate fluorescence; inhibition, % at 20 µM; hit rate 0.64% among 360,000; AID 602440; in the data active means inhibition mostly above about 40%, no sharp cut-off; inactive means mostly below about 27%
Platelet DG rel = modulates dense granule release in human platelets | human platelet-rich plasma, SFLLRN dense granule ATP release, luminescence | inhibition, %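 (compounds screened at 7.5 µM in platelet-rich plasma)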 | hit rate 0.22% among 300,000;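 active means mean replicate score, as percent of positive control, at or above 50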
HSP90 refold inh = HSP90 refolding inhibition in rabbit reticulocyte lysate. luciferase refolding luminescence, 3 h. inhibition, % at 5.6 µM. hit rate 0.91% among 290,000. AID 1789;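 active means inhibition above the screen-wide mean plus 3 SD, computed separately per campaign, cut at about 16% in these data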;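 further: 0% = DMSO wells and 100% = 60 µM geldanamycin wells; inhibitors lower the luminescence because luciferase stays unfolded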
SENP6 block = inhibitors of human SENP6 protease; Recombinant SENP6 catalytic domain, aminoluciferin luminescence; inhibition, % at 10 µM; hit rate 1.8% among 330,000; AID 2599;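 active means inhibition above about 50% at the single tested dose, limit read from the data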;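 further: plate controls were DMSO wells with enzyme for no effect and DMSO wells lacking enzyme for full effect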
SENP8 conf = human SENP8 inhibition, confirmed; shares compounds with SENP7 block; Recombinant SENP8, Z-RLRGG-aminoluciferin luminescence, 60 min; inhibition, % at 12.5 µM; hit rate 40% among 6,200;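 active means mean inhibition across replicates above about 50%, limit read from the data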
SENP6 conf = confirmation of human SENP6 protease inhibitors; shares compounds with SENP7 block; recombinant SENP6, Z-RLRGG-aminoluciferin luminescence; inhibition, % at 12.5 µM; hit rate 58% among 6,200; AID 488915
SENP7 confirm = confirmation of human SENP7 protease inhibitors; shares compounds with SENP7 block; hit rate 69% among 6,200; inhibition, % at 12.5 µM; recombinant SENP7, Z-RLRGG-aminoluciferin luminescence, 40 min; AID 488917
Casp3 SENP sel = inhibits human caspase-3 in SENP selectivity test; purified caspase-3, Z-DEVD-aminoluciferin luminescence, 60 min; hit rate 60% among 6,200; shares compounds with SENP7 block; inhibition, % at 12.5 µM;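 active means mean inhibition above about 50%, limit read from the data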;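 further: plate controls were enzyme with DMSO for no effect and wells without caspase-3 for full effect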
SENP luc ctr = luminescence interference (SENP counter-screen) | shares compounds with SENP7 block | Pre-incubated SENP8/Z-RLRGG-aminoluciferin, luciferase luminescence interference | inhibition, % at 12.5 µM | hit rate 39% among 6,200;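 active means mean inhibition above about 50% when retested at one dose, limit read from the data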;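 further: plate controls were DMSO wells with completed reaction for no effect and substrate without enzyme for full effect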
* = called active by the depositor; i = inactive; . = no result shown. Rows were chosen to be rich in hits. Some 2.8% of all compounds tested hit in one or more screens of this group.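 How the source made its calls, unless noted: active means mean inhibition above about 50% in the one-dose retest (limit read from the data); inactive means the rest.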

SMILES	SENP8 block-1	SENP7 block	SENP8 block-2	Platelet DG rel	HSP90 refold inh	SENP6 block	SENP8 conf	SENP6 conf	SENP7 confirm	Casp3 SENP sel	SENP luc ctr
N/C(=N\OC(=O)c1ccc2c(c1)OCO2)c1cccnc1	51*	80*	14	16	2	74*	58*	57*	87*	88*	69*
O=C(COC(=O)c1cc(=O)[nH]c2ccccc12)NCc1ccc(Cl)cc1	-1	5	-288	.	.	-5	.	.	.	.	.
Cc1cc(C(=O)O/N=C(\N)c2ccncc2)ccc1[N+](=O)[O-]	18	57*	23	-3	4	37	8	6	38	43	26
CCCOc1ccc(C(=O)NC(=S)Nc2nc3ccccc3s2)cc1	-6	92*	26	6	-4	3	5	10	16	5	12
O=C(Nc1nc2c(s1)CCCC2)Oc1ccccc1	-8	5	22	-16	0	-12	.	.	.	.	.
CCOc1ccc(S(=O)(=O)N2CCC(C(=O)Nc3ccccc3N3CCCC3)CC2)cc1	.	.	11	.	.	.	.	.	.	.	.
Cc1cccnc1Nc1nc(-c2ccc(O)c(O)c2)cs1	92*	66*	11	4	7	92*	89*	89*	96*	45	86*
O=C(/C=C/c1ccc(O)c(O)c1)c1ccccc1O	97*	97*	20	70*	-9	14	11	101*	103*	95*	99*
O=C(Nc1ccccc1)c1ccc(NC(=O)C2CC2)cc1	33	62*	2	21	0	58*	-28	2	67*	64*	-9
COCCNC(=O)/C(C#N)=C/c1ccc(O)cc1	77*	82*	7	86*	-3	92*	12	79*	96*	83*	80*
O=C(O)c1ccc(/C=C/c2nc3ccccc3c(=O)[nH]2)cc1	95*	100*	-97	32	-2	97*	97*	98*	102*	98*	56*
COc1ccc(S(=O)(=O)N2CCCCC2)cc1NC(=O)C1CC1(Cl)Cl (stereo not given)	.	.	19	.	.	.	.	.	.	.	.
O=C(O)C1(c2ccccc2)CCN(S(=O)(=O)c2ccc(F)c(F)c2)CC1	-4	-2	10	-1	-2	-19	.	.	.	.	.
CCn1cc(/C=C(\NC(=O)c2ccccc2F)C(=O)NCCCn2ccnc2)c2ccccc21	-3	4	-8	-5	-5	-6	.	.	.	.	.
CCN=c1scc(-c2ccc(F)cc2)n1/N=C/c1ccccn1	0	4	-11	-10	-5	7	.	.	.	.	.
C/C(=N\NC(=O)c1cc([N+](=O)[O-])cc([N+](=O)[O-])c1)c1ccco1	-1	-2	20	0	2	-2	.	.	.	.	.
O=C(/C=C/c1ccco1)Nc1cc(Cl)ccc1C(=O)O	56*	7	-44	-6	-1	73*	72*	71*	88*	70*	75*
CC(=O)Nc1ccc(/C=C2\CCc3ccccc3C2=O)cc1	34	44	10	4	7	56*	40	46	34	20	18
CCOC(=O)c1cnc2cc(-c3ccc(Cl)cc3)nn2c1N	-12	15	-102	-9	0	-5	.	.	.	.	.
CCOC(=O)c1c(C)c(C(=O)Nc2ccc3c(c2)OCO3)c(C)n1C	-4	4	-2	-6	-2	-9	.	.	.	.	.
O=c1/c(=C/c2ccc(O)cc2)sc2n1CCCN=2	80*	64*	15	.	-5	86*	86*	84*	96*	88*	84*
COc1cc(OC)cc(-c2cc3ncccc3cn2)c1	29	53*	-14	.	.	43	19	22	68*	66*	51*
O=C1C(C=Nc2ccc(F)cc2)=C(O)c2ccccc21	74*	95*	23	33	1	76*	51*	54*	67*	66*	20
COc1cc(CC(=O)N(C)CC(=O)Nc2ccc(Cl)c(C(F)(F)F)c2)cc(OC)c1OC	7	0	7	-18	0	-1	.	.	.	.	.
Oc1c(Br)cc(Br)cc1C=Nc1cccnc1	24	16	-10	-8	13	55*	13	42	26	12	5
SMILES	SENP8 block-1	SENP7 block	SENP8 block-2	Platelet DG rel	HSP90 refold inh	SENP6 block	SENP8 conf	SENP6 conf	SENP7 confirm	Casp3 SENP sel	SENP luc ctr
Cc1ccccc1-c1nc2cc(Cl)ccc2o1	58*	81*	10	-6	-2	16	10	69*	94*	44	13
N#C/C(=C\c1cccs1)c1nc2ccccc2[nH]1	.	.	-50	6	-1	.	.	.	.	.	.
COc1cccc2cc(C(=O)NCCN3CCOCC3)c(=O)oc12	5	-3	-22	.	-1	-4	.	.	.	.	.
COc1ccc(NC(=S)N(CCO)Cc2cc3c(C)cc(C)cc3[nH]c2=O)cc1	2	8	8	3	-4	89*	-24	-17	-6	-9	-4
CC1CCCC(NC(=O)c2cccc(S(=O)(=O)N3CCOCC3)c2)C1C (stereo not given)	.	.	6	.	.	.	.	.	.	.	.
O=C(O)/C=C\C(=O)Nc1ccc(F)c(F)c1F	4	6	4	-1	6	3	.	.	.	.	.
CC(=O)NS(=O)(=O)c1ccc(NC(=O)c2ccccn2)cc1	2	2	12	-2	-3	-15	.	.	.	.	.
O=C(O)c1ccc(N/N=C/c2ccc(-c3cc(Cl)ccc3Cl)o2)cc1	53*	-5	-452	-2	15	76*	-4	85*	86*	2	29
CCC(=O)Nc1cnc(NC(=O)c2cccc(F)c2)cc1C	18	59*	12	9	13	58*	43	41	78*	83*	45
Cn1c(=O)[nH]c2nnc(-c3ccc(Cl)c(Cl)c3)nc2c1=O	97*	97*	12	-13	4	96*	56*	80*	53*	91*	16
COc1cc(NC(=O)n2ncc3cc(Cl)ccc32)cc(OC)c1	54*	28	23	0	-2	38	-24	-1	18	20	-11
CCOc1ccc2oc(C(=O)N3CC(C)OC(C)C3)c(C)c2c1 (stereo not given)	-3	0	-5	19	2	-10	.	.	.	.	.
COC(=O)C1(C)Cc2cc(OC(C)=O)c(OC(C)=O)cc2N1 (stereo not given)	-8	-7	.	4	5	-8	.	.	.	.	.
CCN(CC)S(=O)(=O)c1ccc(N=NC2=C(O)CCCC2=O)cc1	4	8	19	2	-2	26	.	.	.	.	.

Source: PubChem (several laboratories)
